Assay [1] in a line: HepG2 liver cancer cell viability effects, profiling panel, resazurin fluorescence, 24 h, PK04 Diversity Set (AID 1172). Also: test concentration not given here. The settings on record: higher = more signal. In general terms: Resazurin is reduced to fluorescent resorufin, in cell work by metabolically active cells.
Assay [2] can be described thus: basal S. cerevisiae growth modulation, no modifier, primary screen, OD600, strain BY4716, 24 h, basal condition (AID 1173). Conditions: OD600, 24 h, higher = more signal, called active from +8 up or from −8 down.
The nature of assay [3]: MM1S myeloma cell viability, profiling panel, resazurin fluorescence, basal, 24 h, PK04 Diversity Set (AID 1174).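 Also: MM1S multiple myeloma cell line; test concentration not given here.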 The settings on record: higher = more signal, called active from +8 up or from −8 down.
In assay [4] the target is Dihydroorotate dehydrogenase (quinone), mitochondrial (Plasmodium falciparum (isolate 3D7)) (UniProt Q08210). The experiment in a line: PfDHODH enzyme inhibitors, primary screen, biochemical, C-terminal His tag, absorbance 600 nm (AID 1175).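 Also: recombinant parasite enzyme with a five histidine tag at its C terminus; test concentration not given here.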 The settings on record: DCIP absorbance 600 nm, higher = more signal, called active from +8 up or from −8 down.
Chain of Dihydroorotate dehydrogenase (quinone), mitochondrial (Plasmodium falciparum (isolate 3D7)) (Q08210 whole entry, looked up): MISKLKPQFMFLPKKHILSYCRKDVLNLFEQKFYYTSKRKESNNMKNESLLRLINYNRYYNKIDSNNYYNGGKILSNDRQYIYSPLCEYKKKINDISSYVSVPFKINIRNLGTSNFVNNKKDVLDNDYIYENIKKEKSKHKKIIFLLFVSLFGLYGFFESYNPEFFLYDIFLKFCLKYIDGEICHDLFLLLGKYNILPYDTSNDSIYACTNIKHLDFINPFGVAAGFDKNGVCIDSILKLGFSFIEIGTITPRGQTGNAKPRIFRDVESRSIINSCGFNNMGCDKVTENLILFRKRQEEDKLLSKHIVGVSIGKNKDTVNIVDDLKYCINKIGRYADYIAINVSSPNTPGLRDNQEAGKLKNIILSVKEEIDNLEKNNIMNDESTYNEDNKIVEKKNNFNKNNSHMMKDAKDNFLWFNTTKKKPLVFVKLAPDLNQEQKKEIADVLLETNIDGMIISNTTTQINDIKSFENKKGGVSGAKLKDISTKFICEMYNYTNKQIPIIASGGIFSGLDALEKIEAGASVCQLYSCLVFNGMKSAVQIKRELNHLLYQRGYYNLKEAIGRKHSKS
Assay [5] is described as follows: P. aeruginosa biofilm formation inhibitors, primary screen, strain PAO1, LB-PBS medium, absorbance 600 nm (AID 1176). Also: test concentration not given here. The settings on record: P. aeruginosa PAO1 growth/biofilm, A600, 12 h; higher = more signal.
Assay [6] is described as follows: S. cerevisiae RM11-1a growth modifiers, primary screen, strain RM11-1a, OD600, basal, 24 h (AID 1177).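 Also: cultures grown under basal conditions with no added stressor; test concentration not given here.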 The settings on record: OD600, 24 h, higher = more signal, called active from +8 up or from −8 down.
Assay [7] in a line: E. coli acrAB mutant growth effects, primary screen, E. coli filamentation inducers, strain DRC39, OD650, 24 h (AID 1178).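 Also: growth measured as culture turbidity by optical density at 650 nm; test concentration not given here.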 Conditions: higher = more signal, called active from +8 up or from −8 down.
Assay [8] can be described thus: E. coli acrAB mutant growth effects, primary screen, E. coli filamentation inducers, strain DRC39, OD650, 48 h (AID 1179).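 Also: screen aims at cell division blockers that make cells filament.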 Conditions: E. coli DRC39 delta-acrAB growth, higher = more signal, called active from +8 up or from −8 down.
Assay [9] can be described thus: RPMI8226 myeloma cell viability, profiling panel, resazurin fluorescence, basal, 24 h, PK04 Diversity Set (AID 1180).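 Also: RPMI8826 multiple myeloma cell line at 5000 cells per well; test concentration not given here.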 Conditions: higher = more signal.
In assay [10] the target is E3 ubiquitin-protein ligase XIAP (Homo sapiens) (UniProt P98170). The experiment in a line: XIAP binders, primary screen, biophysical, small-molecule microarray, fluorescence 635 nm (AID 1181).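 Also: score merges 667 nm emission and signal to noise over triplicate slides.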 The settings on record: small-molecule microarray binding, higher = more signal.
Chain of E3 ubiquitin-protein ligase XIAP (Homo sapiens) (P98170 whole entry, looked up): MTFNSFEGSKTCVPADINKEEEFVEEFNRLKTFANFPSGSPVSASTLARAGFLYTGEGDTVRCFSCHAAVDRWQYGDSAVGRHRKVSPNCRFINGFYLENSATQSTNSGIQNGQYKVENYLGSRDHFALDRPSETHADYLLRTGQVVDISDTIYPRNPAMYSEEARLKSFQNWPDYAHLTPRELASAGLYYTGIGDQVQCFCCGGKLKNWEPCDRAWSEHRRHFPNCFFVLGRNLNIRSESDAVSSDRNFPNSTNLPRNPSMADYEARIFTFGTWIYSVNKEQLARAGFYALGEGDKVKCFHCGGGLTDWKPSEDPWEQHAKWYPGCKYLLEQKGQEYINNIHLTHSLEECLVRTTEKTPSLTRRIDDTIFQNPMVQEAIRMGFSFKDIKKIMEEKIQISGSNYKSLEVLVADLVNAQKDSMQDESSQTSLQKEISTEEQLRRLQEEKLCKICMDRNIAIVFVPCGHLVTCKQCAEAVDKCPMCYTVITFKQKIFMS

Active and inactive are the calls of the source. Unless noted, no rule for the calls is given here.

Regarding `COc1ccc(C(=O)Nc2ccc(CN3C(=O)[C@@]4(O[C@@H](CC(=O)N(CCO)Cc5ccccc5)[C@H]([Si](C)(C)c5ccc(OC)cc5)[C@H]4C)c4ccccc43)cc2)cc1`, the z-score in [1] is 1.4; in assay [2] it was 0.164 (inactive); in [3] it was -0.952 (inactive); in assay [5] it was 0.814 (inactive); in [6] it was 0.961 (inactive); in assay [7], 0.7 (inactive). Besides, the z-score in assay [8] is 0.439 (inactive); in assay [9], -1.29. The composite z-score in [4] is -1.53 (inactive); in [10], 0.101.

Take `[N-]=[N+]=NCc1ccccc1[C@H]1OC(c2ccc(OCCCO)cc2)=N[C@@]1(CCS(=O)(=O)c1ccccc1)C(=O)NCCN1CCOCC1`: the z-score in [1] is -0.152; in assay [2], 0.256 (inactive); in assay [3] it was 0.285 (inactive); in assay [5], 1.13 (inactive); in assay [6], -0.199 (inactive); in assay [7] it was -0.178 (inactive). The z-score in assay [8] is -0.35 (inactive); in assay [9], 0.548. Also, the composite z-score is 0.12 (inactive) in assay [4] and -0.115 in [10].

With `COC(=O)[C@H](Cc1ccccc1)N1CC(C)(OC)O[C@@H](Cc2ccccc2)[C@H]1/C=C/C1CC1` (stereo not given in full), the z-score is 0.0905 in assay [1]; -0.968 (inactive) in assay [2]; -0.32 (inactive) in assay [3]; -0.532 (inactive) in assay [5]; 0.815 (inactive) in [6]; -0.311 (inactive) in [7]. The values for the z-score in assay [8] and in assay [9] were 0.215 (inactive) and -0.249, respectively. Moreover, the results for the composite z-score in assay [4] and in assay [10] were 0.512 (inactive) and 0.0583, respectively.

Regarding `C=CC[C@H](O)c1ccc(O)c(F)c1`, the z-score in assay [1] was -0.632; in [2] it was -2.36 (inactive); in assay [3], -0.711 (inactive); in assay [5], 0.131 (inactive); in assay [6], -0.498 (inactive); in assay [7], 0.117 (inactive). Further, the z-score was 0.0282 (inactive) in [8] and -0.0926 in [9]. Besides, the composite z-score in [4] is -0.0056 (inactive); in [10], -0.0088.

For the compound `O=C1N(Cc2ccccc2)Cc2ccccc2C[C@@]12COC(c1ccc(OCCCO)cc1)=N2`, the z-score in assay [1] is 0.775; in [2] it was 0.842 (inactive); in assay [3] it was -8.43 (active); in assay [5], -0.289 (inactive); in [6], 4.69 (inactive); in assay [7] it was 1.42 (inactive). Further, the z-score is 0.0613 (inactive) in assay [8] and -2.81 in assay [9]. Moreover, the values for the composite z-score in [4] and in [10] were 0.719 (inactive) and -0.124, respectively.

Regarding `COCCCNC(=O)[C@@]1(Cc2ccccc2I)c2ccccc2C(=O)N(Cc2ccccc2OC)[C@H]1c1ccc(CO)cc1`, the z-score in [1] was -0.831; in [2] it was -0.366 (inactive); in assay [3], -0.0499 (inactive); in assay [5], 0.18 (inactive); in [6], 1.06 (inactive); in assay [7], -0.033 (inactive). The z-score is -0.113 (inactive) in assay [8] and 0.317 in assay [9]. The composite z-score in [4] was 0.671 (inactive); in assay [10], 0.0506.

Take `C=CCN1C(=O)[C@@]2(O[C@@H](CCO)[C@H]([Si](C)(C)c3ccc(OC)cc3)[C@H]2C)c2cc(N3CCCCC3=O)ccc21`: the z-score was -2.74 in [1]; 0.208 (inactive) in [2]; -4.57 (inactive) in assay [3]; 0.568 (inactive) in assay [5]; 2.45 (inactive) in assay [6]; 1.16 (inactive) in assay [7]. The z-score in assay [8] is 0.777 (inactive); in assay [9] it was -5.44. The composite z-score in assay [4] was -1.11 (inactive); in [10], 0.271.

Turning to `CC(C)C[C@@H]1NC(=O)[C@@H]2C[C@H](C(=O)NCCCCCCNC(=O)CS)[C@H](c3ccc(O)cc3)N2C1=O`, the z-score in [1] is 0.0799; in assay [2], -0.295 (inactive); in assay [3] it was -0.471 (inactive); in assay [5], 1.97 (inactive); in assay [6] it was 0.199 (inactive); in assay [7], 0.306 (inactive). Also, the z-score is -0.874 (inactive) in [8] and -0.898 in assay [9]. The composite z-score is -0.283 (inactive) in [4] and 0.291 in assay [10].

On to `COCCOC(=O)N1C(=O)[C@@]2(c3cc(C#CCCO)ccc31)[C@H](C(=O)N1CCN(c3ncccn3)CC1)[C@H]1C(=O)O[C@H](c3ccccc3)[C@H](c3ccccc3)N1[C@@H]2c1ccc(OCCO)cc1`, for which the z-score in assay [1] was 0.739; in [2], 2.7 (inactive); in assay [3] it was -0.632 (inactive); in assay [5] it was 1.17 (inactive); in [6], 2.75 (inactive); in [7] it was -0.77 (inactive). In addition, the z-score in assay [8] is -0.548 (inactive); in assay [9], 0.555. In addition, the composite z-score was -0.486 (inactive) in [4] and 0.0432 in [10].

Turning to `CCOC(=O)C[C@H]1[C@H](OC(=O)c2cc3ccccc3oc2=O)[C@@H](NC(=O)c2ccc(-c3ccccc3)cc2)c2cc(OCCCO)ccc2N1C(=O)Cc1ccc(OC)cc1`, the z-score is 0.288 in assay [1]; 0.0392 (inactive) in [2]; -0.346 (inactive) in assay [3]; 0.285 (inactive) in assay [5]; -0.0775 (inactive) in assay [6]; -0.225 (inactive) in assay [7]. For the same compound, the z-score in [8] was -0.618 (inactive); in assay [9] it was -0.0232. The figures for the composite z-score in [4] and in [10] were -0.487 (inactive) and -0.338, respectively.

On to `CC(=O)NCCCC[C@@H]1NC(=O)[C@H]2C[C@@H](C(=O)NCCCCCN)[C@@H](c3ccc(O)cc3)N2C1=O`, for which the z-score in [1] is -0.508; in assay [2] it was 1.26 (inactive); in [3], -0.336 (inactive); in assay [5], -0.13 (inactive); in assay [6], 1.08 (inactive); in assay [7], -0.496 (inactive). In addition, the z-score in assay [8] is -0.696 (inactive); in assay [9], -0.121. The composite z-score in assay [4] was 0.538 (inactive); in assay [10], -0.224.

Turning to `CN1C2C=C(c3ccc(CO)cc3)C(C3C(=O)N(C(N)=O)C(=O)C32)C1C1CC1` (stereo not given), the z-score in [1] was -0.41; in assay [2], 1.31 (inactive); in assay [3], -0.611 (inactive); in assay [5], 0.354 (inactive); in assay [6], 0.718 (inactive); in assay [7] it was 0.0605 (inactive). Also, the z-score in [8] is 0.213 (inactive); in assay [9], -0.641. The composite z-score in assay [4] was 0.437 (inactive); in assay [10], -0.0745.

The values are drawn from PubChem BioAssay.
